Our source for the Potency values is PubChem BioAssay (NCATS).

“And” between values parts separate entries of the source, which are not always exact repeats. Equal entries are not always repeated. Records with an inconclusive call do not appear. The source made the active and inactive calls. The call rests on the fitted dose curve; in most records, active means well fitted inhibition curve with a large enough effect; inconclusive means small, poorly fitted or top-dose-only effect; inactive means flat fitted curve, though single readings scatter.

Common to all, as to test: qHTS profiling for inhibitors of Plasmodium falciparum proliferation (AID 504749); further: nearly all actives have a fitted effect of over 60% in size
What all share (conditions): P. falciparum in erythrocytes, SYBR Green DNA, 72 h; series mostly up to 28.7 µM
Background: qHTS replaces the single test concentration by a dilution series.

One test concerns CP203. In a few lines: (§1)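 P. falciparum-infected erythrocytes (0.3% parasitemia, 2.5% hematocrit final) were exposed to compounds for 72 h at 37 C in 5% CO2, then lysed with SYBR Green buffer overnight at room temperature; parasite DNA fluorescence was normalized to artemisinin and DMSO controls.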
The next test has as its system CP211. The essentials: as §1
For the next test, the system named is CP215. In a few lines: as §1
The subject of another test is CP217. In a few lines: as §1
The test system of the next test is CP237. In a few lines:
as §1

Another test concerns CP238. In a few lines: as §1
The test system of a further test is CP247. The essentials: as §1
A further test concerns CP250. In a few lines:
as §1

A further test relates to CP252. In a few lines:
as §1

Another test concerns CP256. In a few lines: as §1
Potency means the concentration at half of the fitted maximal effect.

Take `CNC(C)C(O)c1ccc(O)cc1` (centres undefined): the Potency result in the test with CP203, with CP211, in the test on CP215, in the test on CP217, in the test on CP237 and with CP238 was “inactive” each time. In addition, the Potency result with CP247, in the test with CP250, in the test on CP252 and with CP256 was “inactive” each time.
As for `COC([CH2][Hg])CNC(=O)c1ccccc1OCC(=O)O` (centres undefined), the Potency result with CP203, in the test on CP211, in the test on CP215, in the test with CP217, with CP237 and with CP238 was “inactive” in each case. Moreover, the Potency result with CP247, with CP250, in the test with CP252 and in the test with CP256 was “inactive” each time.
Consider `ClC1C(Cl)C(Cl)C(Cl)C(Cl)C1Cl` (centres undefined), for which the Potency entry with CP203, in the test on CP211, in the test with CP215, in the test on CP217, with CP237 and with CP238 was “inactive” throughout. In addition, the Potency entry in the test on CP247, with CP250, with CP252 and in the test with CP256 was “inactive” throughout.
Regarding `CC(C)CCON=O`, the Potency entry with CP203, with CP211, with CP215, with CP217, in the test on CP237 and with CP238 was “inactive” in each case. The Potency entry with CP247, with CP250, in the test on CP252 and in the test on CP256 was “inactive” in each case.
Consider `O=C(OCCN1CCCCC1)C(O)(c1ccccc1)c1ccccc1`, for which the Potency entry with CP203, with CP211, in the test with CP215, in the test on CP217, in the test with CP237 and in the test on CP238 was “inactive” throughout. In addition, the Potency result in the test on CP247, in the test with CP250, in the test on CP252 and with CP256 was “inactive” throughout.
For the compound `CC(C)(O)C1C2OC(=O)C1C1(O)CC3OC34C(=O)OC2C14C` (centres undefined), the Potency result in the test on CP203, in the test on CP211, with CP215, with CP217, in the test on CP237 and in the test on CP238 was “inactive” in each case. For the same compound, the Potency result in the test with CP247, in the test with CP250, with CP252 and in the test with CP256 was “inactive” throughout.
For `CCC1(CC)C(=O)NC(=O)N(C)C1=O`, the Potency entry with CP203, with CP211, with CP215, with CP217, with CP237 and in the test on CP238 was “inactive” in each case. In addition, the Potency entry in the test with CP247, in the test with CP250, with CP252 and with CP256 was “inactive” throughout.
As for `O=[N+]([O-])c1ccc(F)c([N+](=O)[O-])c1`, the Potency entry in the test with CP203, in the test on CP211, in the test on CP215, in the test on CP217, in the test on CP237 and in the test on CP238 was “inactive” throughout. Moreover, the Potency result in the test with CP247, with CP250, in the test on CP252 and in the test with CP256 was “inactive” in each case.
With `S=C=S`, the Potency result in the test with CP203, in the test on CP211, in the test with CP215, with CP217, in the test with CP237 and in the test with CP238 was “inactive” throughout. The Potency entry with CP247, in the test on CP250, in the test on CP252 and with CP256 was “inactive” in each case.
`CNC1(c2ccccc2Cl)CCCCC1=O` (centres undefined): the Potency result in the test with CP203, in the test with CP211, with CP215, with CP217, with CP238 and in the test on CP247 was “inactive” each time. The Potency result in the test on CP250, with CP252 and in the test on CP256 was “inactive” throughout. The Potency in the test with CP237 was 8.91 µM (active) and 7.94 µM (active).
On to `CC(=O)O[C@H]1CC[C@H]2[C@@H]3CCC4=CC(=O)CCC4=C3C=C[C@]12C`, for which the Potency result in the test with CP203, with CP211, with CP215, in the test with CP217, in the test on CP237 and in the test with CP238 was “inactive” in each case. The Potency entry in the test on CP247, in the test with CP250, in the test with CP252 and in the test with CP256 was “inactive” each time.
In the case of `FC(F)OC(F)(F)C(F)Cl` (centres undefined), the Potency result in the test on CP203, with CP211, with CP215, with CP217, in the test with CP237 and with CP238 was “inactive” each time. The Potency entry in the test on CP247, with CP250, with CP252 and in the test with CP256 was “inactive” each time.
Regarding `C[C@H]1CC[C@@H]2[C@@H](C)[C@H]3[C@H](C[C@H]4[C@@H]5CC=C6CC(O[C@@H]7O[C@H](CO)[C@H](O)[C@H](O[C@@H]8O[C@H](CO)[C@@H](O)[C@H](O)[C@H]8O)[C@H]7O[C@H]7O[C@@H](C)[C@H](O)[C@@H](O)[C@H]7O)CC[C@]6(C)[C@H]5CC[C@]34C)N2C1` (some centres undefined), the Potency entry with CP203, in the test on CP211, in the test with CP215, in the test with CP217, in the test with CP237 and in the test on CP238 was “inactive” throughout. Moreover, the Potency result in the test on CP247, with CP250 and with CP252 was “inactive” in each case.
For `CCOC(=O)c1ccccc1C(=O)OCC`, the Potency entry with CP203, with CP211, in the test with CP215, in the test on CP217, with CP237 and with CP238 was “inactive” in each case. Besides, the Potency result with CP247, in the test on CP250, with CP252 and in the test with CP256 was “inactive” throughout.
On to `CC(=O)OO`, for which the Potency result with CP203, with CP211, in the test with CP215, in the test with CP217, in the test on CP237 and in the test with CP238 was “inactive” each time. Also, the Potency result in the test with CP247, in the test with CP250, with CP252 and in the test on CP256 was “inactive” each time.
As to `c1ccc2cc(CC3=NCCN3)ccc2c1`, the Potency entry with CP203, in the test on CP211, with CP215, in the test with CP217, with CP237 and in the test on CP238 was “inactive” each time. Further, the Potency result in the test on CP247, with CP250, with CP252 and in the test on CP256 was “inactive” throughout.
`O=S(=O)(O)c1cc(O)ccc1O`: the Potency result in the test on CP203, in the test with CP211, in the test with CP215, in the test on CP217, in the test with CP237 and with CP238 was “inactive” in each case. Besides, the Potency entry in the test on CP247, in the test with CP250, in the test on CP252 and in the test on CP256 was “inactive” throughout.
As for `O=C1CCCCC1CN1CCCCC1` (centres undefined), the Potency result in the test on CP203, in the test with CP211, in the test on CP215, in the test with CP217, in the test with CP237 and in the test with CP238 was “inactive” in each case. For the same compound, the Potency entry in the test on CP247, in the test with CP250, in the test on CP252 and in the test on CP256 was “inactive” in each case.
Take `C[N+]1(C)C2CCC1CC(OC(=O)c1c[nH]c3ccccc13)C2` (centres undefined): the Potency result in the test with CP203, in the test on CP211, in the test with CP215, with CP217, in the test with CP237 and in the test with CP238 was “inactive” throughout. The Potency result in the test with CP247, in the test on CP250, with CP252 and in the test on CP256 was “inactive” in each case.
`O=C/C=C/c1ccccc1`: the Potency entry in the test on CP203, in the test on CP211, with CP215, with CP217, in the test with CP237 and with CP238 was “inactive” in each case. The Potency entry in the test with CP247, in the test with CP250, with CP252 and in the test on CP256 was “inactive” in each case.
For the compound `Clc1ccc(Cl)cc1`, the Potency result in the test on CP203, in the test on CP211, in the test on CP215, in the test on CP217, in the test with CP237 and in the test with CP238 was “inactive” each time. The Potency result in the test on CP247, with CP250, in the test with CP252 and in the test on CP256 was “inactive” each time.
On to `O=C(CCl)c1ccc(Oc2ccc(C(=O)CCl)cc2)cc1`, for which the Potency entry with CP203, with CP211, in the test on CP215, in the test with CP217, in the test on CP237 and in the test on CP238 was “inactive” each time. Also, the Potency entry with CP247, with CP250, with CP252 and in the test with CP256 was “inactive” in each case.
Regarding `CC(N)Cc1ccc(O)cc1` (centres undefined), the Potency result with CP203, in the test with CP211, in the test with CP215, in the test with CP217, with CP237 and with CP238 was “inactive” throughout. Besides, the Potency result in the test with CP247, with CP250, with CP252 and in the test with CP256 was “inactive” each time.
For the compound `COc1ccc(OC)c(C(O)C(C)N)c1` (centres undefined), the Potency entry in the test with CP203, in the test on CP211, in the test with CP215, in the test on CP217, in the test on CP237 and in the test with CP238 was “inactive” in each case. Also, the Potency result in the test with CP247, in the test on CP250, with CP252 and in the test on CP256 was “inactive” in each case.
